Assay results reported in PubChem BioAssay AID1645853 (Buhrlage Lab, Dana-Farber Cancer Institute and Novartis …, 2021).
Out of some 47,000 compounds screened, about 2,000 (4.3%) were called active. This excerpt belongs to a sample that is enriched for actives. Values without a mark were called inactive. Rule as the data show it: active = inhibition above about 30%; inactive = the rest.

These compounds were tested against Ubiquitin carboxyl-terminal hydrolase 8 (Homo sapiens) (UniProt P40818) (assay: blocks human USP8 ubiquitin-rhodamine cleavage (AID 1645853)). Settings: purified USP8, Ub-rhodamine cleavage fluorescence, 30 min; at 20 µM; hits give high values.
Chain of Ubiquitin carboxyl-terminal hydrolase 8 (Homo sapiens) (P40818 whole entry, looked up): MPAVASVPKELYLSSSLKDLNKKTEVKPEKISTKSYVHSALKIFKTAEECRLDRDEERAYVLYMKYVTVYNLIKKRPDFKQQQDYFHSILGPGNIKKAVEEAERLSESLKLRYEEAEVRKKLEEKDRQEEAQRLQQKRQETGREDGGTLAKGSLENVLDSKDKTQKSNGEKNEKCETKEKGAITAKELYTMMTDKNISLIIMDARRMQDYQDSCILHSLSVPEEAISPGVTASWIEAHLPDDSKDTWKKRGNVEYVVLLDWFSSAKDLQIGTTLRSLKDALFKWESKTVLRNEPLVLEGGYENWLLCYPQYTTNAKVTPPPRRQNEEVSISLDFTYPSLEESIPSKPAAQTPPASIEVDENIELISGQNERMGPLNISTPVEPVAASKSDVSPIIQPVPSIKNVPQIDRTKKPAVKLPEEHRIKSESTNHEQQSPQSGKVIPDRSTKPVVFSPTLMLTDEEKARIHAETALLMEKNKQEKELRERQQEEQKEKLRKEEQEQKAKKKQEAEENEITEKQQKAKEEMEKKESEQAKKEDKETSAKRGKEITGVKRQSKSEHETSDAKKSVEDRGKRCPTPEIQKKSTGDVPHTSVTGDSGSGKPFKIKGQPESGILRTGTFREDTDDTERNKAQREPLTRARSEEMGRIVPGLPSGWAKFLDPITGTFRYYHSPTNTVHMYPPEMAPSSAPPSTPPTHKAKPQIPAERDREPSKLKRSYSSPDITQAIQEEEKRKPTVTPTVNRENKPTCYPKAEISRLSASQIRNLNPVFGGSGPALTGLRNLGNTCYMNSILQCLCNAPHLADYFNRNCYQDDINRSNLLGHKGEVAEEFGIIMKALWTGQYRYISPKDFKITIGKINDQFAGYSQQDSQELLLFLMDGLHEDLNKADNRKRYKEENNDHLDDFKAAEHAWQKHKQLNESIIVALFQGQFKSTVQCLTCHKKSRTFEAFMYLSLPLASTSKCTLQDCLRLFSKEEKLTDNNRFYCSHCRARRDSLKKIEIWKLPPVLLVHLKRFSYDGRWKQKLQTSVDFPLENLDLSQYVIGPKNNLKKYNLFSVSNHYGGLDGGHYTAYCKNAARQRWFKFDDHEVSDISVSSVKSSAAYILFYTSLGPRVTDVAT
In the case of `Cc1cc(OCC(=O)Oc2ccc(-n3cnnn3)cc2)cc(C)c1Cl`, the inhibition was 44.3% (active).
For `O=C(Cc1ccc(F)cc1)Nc1ccccc1Cc1ccccc1`, the inhibition was 19.3%.
`Oc1cccc2nc3c(O)cccc3nc12` was tested, and the inhibition was 94.4% (active).
`O=C(O)c1c2c(nc3ccccc13)/C(=C/c1ccc(F)cc1)CCC2` was tested, and the inhibition was 35.2% (active).
`Cc1c(C)n(-c2cccnc2)c2ncn3nc(-c4ccccn4)nc3c12` showed an inhibition of -3.69%.
For `O=C(Nc1ccccc1)N1CCN(c2ncccc2-c2nnc(C3CC3)o2)CC1`, the inhibition was -5.37%.
Work on `O=C(COC(=O)c1ccc(F)cc1)NC1CCCc2ccccc21` (centres undefined) yielded an inhibition of 7.36%.
`CCC(=O)Nc1nc2cc(NC(=O)c3ccc(OC)cc3)ccc2s1` was tested, and the inhibition was 47.8% (active).
In the case of `CCOc1ccc(-c2noc(-c3nn(-c4cccc(OC)c4)ccc3=O)n2)cc1`, the inhibition was 81.8% (active).
Work on `O=C(Cc1ccc(Cl)cc1)NCC(=O)Nc1nc2ccccc2[nH]1` yielded an inhibition of -1.55%.
`O=C(CN1CCN(CC(=O)Nc2ccc3c(c2)OCO3)CC1)Nc1ccc(F)cc1` was tested, and the inhibition was 38.1% (active).
`Cc1nc(CC(=O)Nc2ccc(F)c(F)c2)sc1C(=O)NC1CC1` was tested, and the inhibition was 10.3%.
In the case of `C=C1CCC2[C@](C)(CCC[C@]2(C)C(=O)OC)[C@H]1CCc1ccoc1C[N+](C)(C)Cc1ccccc1` (some centres undefined), the inhibition was 30.8% (active).
Compound `Cc1cnc(NC(=O)Cn2cnc3c2c(=O)n(C)c(=O)n3C)s1` has an inhibition of 19.6%.
Work on `O=S(=O)(Nc1ccc(N2CCOCC2)cc1)c1cccc2cccnc12` yielded an inhibition of -35.6%.
Compound `CN1[C@@H](CCC(=O)N2CCOCC2)CNC(=O)[C@@H]2[C@H]1CCN2C1CCCCC1` has an inhibition of 2.93%.
For `Nc1ccc(C(=O)OCC(=O)NC2CCCc3ccccc32)cc1[N+](=O)[O-]` (centres undefined), the inhibition was 50.4% (active).
In the case of `Cc1ccc(NC(=O)Cc2sc(Nc3ccc(C)cc3)nc2O)cc1`, the inhibition was 35.4% (active).
In the case of `O=C(O)c1cc(-c2cccc3ccccc23)n[nH]1`, the inhibition was -80.6%.
Compound `c1ccc(CN2CCCC(c3nc(-c4cccnc4)n[nH]3)C2)cc1` (centres undefined) has an inhibition of -0.172%.
For `Cc1ccc(N2CCCS2(=O)=O)cc1NC(=O)Cc1ccc(Cl)cc1`, the inhibition was 15.3%.
`O=C(Cc1ccccc1Cl)Nc1ccc(N2CCOCC2)cc1` was tested, and the inhibition was 51.8% (active).
Work on `Cn1nc(C2CCN(Cc3ccc4c(c3)CC(C)(C)O4)CC2)c2nccnc21` yielded an inhibition of -31%.
With `CCc1ccccc1NC(=O)CSc1nnc(-c2ccncc2)o1` the inhibition was 54.3% (active).
`CC1CCc2c(sc3ncnc(OCc4cccc([N+](=O)[O-])c4)c23)C1` (centres undefined) was tested, and the inhibition was -36.3%.
Compound `O=C(Nc1ccc2oc(-c3ccccc3)nc2c1)c1cccc(-n2cnnc2)n1` has an inhibition of 3.67%.
For `Cc1ccc(CSc2nnc(/C=C/c3ccccc3)o2)cc1`, the inhibition was -1.95%.
`Cc1cc(=O)n(CC(=O)NCc2ccccc2)c(N2CCCC2)n1` gave an inhibition of 2.35%.
In the case of `COc1ccc(OCC(=O)Nc2noc(-c3ccccc3)n2)cc1`, the inhibition was 15.1%.
`Cc1oc(CNC(=O)Cc2ccc(Cl)cc2)nc1C(=O)N1CCC(C)CC1` gave an inhibition of 0.0949%.
`Cn1nc(C(=O)Nc2ccc(F)cc2)c(=O)c2ccccc21` showed an inhibition of -3.42%.
Work on `CC(C)C(=O)N1CCN2[C@H](C[C@@H](C(=O)N(C)C)[C@]23C(=O)Nc2ccccc23)C1` yielded an inhibition of 18.9%.
`O=C(NCc1ccco1)c1ccc2c(=O)nc3c(-c4ccc(F)cc4)n[nH]n3c2c1` showed an inhibition of -4.4%.
In the case of `CC1(C)Cc2c(c(-c3ccco3)nc3sc4c(SCCCc5ccccc5)ncnc4c23)CO1`, the inhibition was 75.7% (active).
`CCOc1ccc2c(c1)c(=O)c(C(=O)c1ccccc1)cn2CC(=O)Nc1ccc(OC)cc1` was tested, and the inhibition was 93.8% (active).
`CC(C)NC(=O)c1cccc(-n2cnnn2)c1` was tested, and the inhibition was -259%.
For `O=C(CCc1csc(NC(=O)c2ccc(=O)[nH]c2)n1)NCCc1c[nH]c2ccccc12`, the inhibition was 62.3% (active).
With `Cc1cccc(-c2nnc3ccc(N4CCC(C(=O)NC(C)Cc5ccco5)CC4)nn23)c1` (centres undefined) the inhibition was -6.13%.
In the case of `Cc1ccc(Cn2cc(-c3noc(-c4ccccn4)n3)nn2)cc1`, the inhibition was -56.3%.
In the case of `CCOc1ccc(NC(=O)Cn2cc(C(=O)c3ccc(Cl)cc3)c(=O)c3cc(OC)ccc32)cc1`, the inhibition was -4.68%.
With `O=C(NC1CCCCC1)c1ccc2c(=O)nc3c(-c4ccccc4F)n[nH]n3c2c1` the inhibition was 49.8% (active).
`O=C(Nc1c2c(nn1-c1cccc(Cl)c1)CS(=O)(=O)C2)c1cccs1` was tested, and the inhibition was 9.3%.
Work on `O=C(Nc1cccnc1)[C@H]1C[C@@H]2CN(S(=O)(=O)C3CC3)C[C@H]1O2` yielded an inhibition of -14%.
With `Cc1cccc(C2=NC3(CCN(CC(=O)Nc4ccccc4C)CC3)NC2=O)c1` the inhibition was -2.9%.
With `CCOC(=O)c1cc2c(ccn2C)n1CC(=O)Nc1ccc2c(c1)OCCO2` the inhibition was 32.8% (active).
`CCN(C(=O)CSc1nnc(-c2ccncc2)o1)c1ccccc1` showed an inhibition of 14.4%.
For `CCCCCCSc1ncnc2c1sc1nc(-c3ccccc3)c3c(c12)CC(C)(C)OC3`, the inhibition was -5.24%.
For `CC1(C)CCC2(C(=O)O)CC[C@]3(C)C(=CC[C@@H]4[C@@]5(C)CCC(O)C(C)(C)[C@@H]5CC[C@]43C)C2C1` (some centres undefined), the inhibition was 4.43%.
`CCC(C)[C@H](NC(=O)[C@@H]1Cc2c([nH]c3ccccc23)C2c3ccccc3C(=O)N21)C(=O)NCCc1ccccc1` (some centres undefined) was tested, and the inhibition was -10.4%.
Compound `O=C(CCc1nnc2ccc(N3CCCC3)nn12)NCc1ccc(F)cc1` has an inhibition of 29.2%.
Work on `N#Cc1cccc(CSc2ncnc(N)n2)c1` yielded an inhibition of 18.1%.
`Cc1ccc(Nc2nc(NCC(=O)Nc3cc(C)ccc3C)nc(Nc3ccc(C)cc3)n2)cc1` was tested, and the inhibition was 38% (active).
`CC1CCN(S(=O)(=O)CC(F)(F)F)Cc2nc3ccccc3n21` (centres undefined) gave an inhibition of -0.0013%.
`COc1ccc(-c2ocnc2C(=O)NCc2ccc(OC)c(OC)c2)cc1` gave an inhibition of 3.07%.
For `CCCCc1nc2sc3c(SCC(=O)NCc4ccccc4)ncnc3c2c2c1CCC2`, the inhibition was -1.42%.
Work on `CCOc1ccccc1NC(=O)Nc1cc(-c2nc3ccccc3o2)ccc1OC` yielded an inhibition of 21.7%.
Work on `COc1cc(C(=O)Nc2ccc(-c3nc4cnccc4o3)cc2)cc(OC)c1OC` yielded an inhibition of -3.3%.
For `CC1[C@@H]2[C@@H](C(=O)N3CCOCC3)C[C@H](CN1S(=O)(=O)N(C)C)N2Cc1ccccc1` (some centres undefined), the inhibition was 0.42%.
Work on `CCc1cc(=O)n(CC(=O)NCC2CCCO2)c(N)n1` (centres undefined) yielded an inhibition of 0.518%.
With `CC1CN(C(=O)c2ccc(-n3cccn3)c(C#Cc3ccccn3)c2)CC(C)O1` (centres undefined) the inhibition was -93.1%.
`COc1ccc(-c2noc(C3(c4ccccc4)CCOCC3)n2)cc1` gave an inhibition of 19.2%.
With `COc1ccc2c(c1)c(N1CCCC1=O)c(C(=O)NCc1ccccn1)n2C` the inhibition was -0.85%.
`COc1ccccc1NS(=O)(=O)c1ccc2oc(Nc3ccc(Cl)c(C(F)(F)F)c3)nc2c1` was tested, and the inhibition was -24.6%.
`Nn1c(SCC(=O)Nc2ccccc2F)nnc1-c1n[nH]c2c1CCC2` showed an inhibition of 7.87%.
`O=C(Nc1ccccc1F)NC1CCCN(c2cc(-c3ccncc3)[nH]n2)C1` (centres undefined) gave an inhibition of -92%.
With `COc1ccc(C(=O)N2CCc3cc4ccccc4nc32)cc1OC` the inhibition was -4.03%.
`COc1ccc(-c2ccc3nc(N4CCC(C(N)=O)CC4)sc3n2)cc1` was tested, and the inhibition was -18.5%.
Work on `CCOC(=O)c1cc2c(ccn2-c2ccc(F)cc2)n1Cc1ncc(C)c(OC)c1C` yielded an inhibition of 3.2%.
For `O=C(/C=C/c1ccc(Cl)cc1)Nc1ccc2c(c1)OCCO2`, the inhibition was -8.51%.
`CN(C)c1ccc(S(=O)(=O)NCC(=O)NCC2CCCCC2)cc1[N+](=O)[O-]` was tested, and the inhibition was -110%.
Compound `COc1cccc(CNS(=O)(=O)c2cc(-c3cc(C)no3)ccc2OC)c1` has an inhibition of -16.2%.
Work on `COc1ccc2nc3c(cc2c1)CN(Cc1ccccc1)C(=O)O3` yielded an inhibition of 20.1%.
`COc1ccccc1CNCc1c(C(=O)O)c(C)n(-c2ccccc2)c1C` showed an inhibition of 27.6%.
`O=C(NCCc1c[nH]c2ccccc12)c1cc2cc(Cl)ccc2o1` showed an inhibition of 16.2%.
`O=C(Nc1ccc2cn[nH]c2c1)c1cnn(-c2ccccc2)n1` was tested, and the inhibition was 59.1% (active).
With `COCCN1Cc2c(C(=O)N3CCCCC3)ncn2-c2ccccc2S1(=O)=O` the inhibition was -27.7%.
Work on `COc1cccc(NC(=O)CN2CCN(c3nc4ccc([N+](=O)[O-])cc4s3)CC2)c1` yielded an inhibition of -52.2%.
For `CC(c1ccccc1)n1c(CCCNC(=O)C2CCCCC2)nc2ccccc21` (centres undefined), the inhibition was -8.43%.
With `COCCNC(=O)c1ccc2nnc3ncn(C(C)C)c3c2c1` the inhibition was -31.7%.
`COc1ccccc1CNC(=O)c1ccc(-n2nc(C)c3c2CCCC3=O)cc1` was tested, and the inhibition was 1.29%.
For `Cc1cc(C)c2nc3c(cc2c1)CN(Cc1ccco1)C(=O)O3`, the inhibition was 75.7% (active).
With `CC(=O)N[C@@]12CN(C)CC[C@@H]1[C@@H](c1ccccc1)N(CC(=O)Nc1cc(F)ccc1C)C2` the inhibition was -5.94%.
Work on `COc1ccc(CNC(=O)Cn2c(C)nc3onc(C)c3c2=O)cc1` yielded an inhibition of 2.79%.
`COc1cccc(CNC(=O)Cn2cnc(S(=O)(=O)N3CCCC3)c2)c1` gave an inhibition of 19%.
In the case of `CCc1ccc(C(=O)N2CCN(c3nnc4ccccn34)CC2)cc1`, the inhibition was -1.4%.
Compound `O=c1c(S(=O)(=O)c2cc(F)cc(F)c2)c[nH]c2ccc(F)cc12` has an inhibition of 4.59%.
`CNc1nc(C2CCCN(C(C)=O)C2)nc2c1CCN(C(=O)c1oc3ccccc3c1C)C2` (centres undefined) gave an inhibition of -2.25%.
With `O=[N+]([O-])c1ccc(S(=O)(=O)N2CCN(c3nc4ccccc4s3)CC2)cc1` the inhibition was -0.0867%.
Compound `Cc1nc(C2CCCN2C(=O)c2ccc(OCC3CC3)nc2)no1` (centres undefined) has an inhibition of 5.37%.
